Screening results: PubChem BioAssay, National Center for Advancing Translational Sciences (NCATS)
Compounds with a hit are over-represented: about 21% of the library has one in this group of screens.
HCV inh: HCV inhibition. AID 651820. hit rate 3.4% among 340,000. Potency, µM (highest dose often 41.8 µM), most hits filed as inhibitors. Huh7.5.1 HCVcc-Cre infection, luciferase reporter, 44 h
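Infectious HCVcc-Cre (~0.5 moi) was added to cells just after compound, with cells seeded 4 h earlier at 1,000 per well. Luciferase activity after 44 h culture reported infection; substrate was incubated 15 min at room temperature before reading.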
Shiga toxin inh: blocks Shiga toxin action in Vero cells. inhibition, % at 38.7 µM. Vero cells, Shiga toxin protein synthesis inhibition reporter. hit rate 9.2% among 290,000; in the data active = inhibition mostly above about 28%, no sharp cut-off; inactive = mostly below about 43%
Cycloheximide cs: counter-screen hit for Shiga toxin inhibitors, cycloheximide; max response, %; hit rate 12% among 300,000; cell reporter, cycloheximide protein synthesis inhibition counterscreen; in the data active = max response mostly above about 13%, no sharp cut-off; inactive = mostly below about 14%; also: read at 38.3 µM for the half of the compounds with a filed dose
Pf growth 96h: P. falciparum growth inhibition at 96 hour, primary screen for plastid delayed-death inhibitors | hit rate 6.9% among 320,000 | Potency, µM (titrated, usually from 28.7 µM), hits mostly inhibitors | P. falciparum luciferase reporter growth, 96 h
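Delayed-death screen, second-generation endpoint: infected erythrocytes, 2% hematocrit, 0.05% parasitemia final; 96 hours at 37 C, 5% CO2; luciferase detection reagent; luminescence decrease equals reduced growth.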
Pf growth 48h: P. falciparum growth inhibition at 48 hours (one generation); P. falciparum luciferase growth in erythrocytes, 48 h; Potency, µM (titrated, usually from 28.7 µM), hits mostly inhibitors; hit rate 5.9% among 310,000
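Firefly luciferase activity from engineered P. falciparum reports growth; inhibitors lower the luminescent signal. Cultures contained 2% hematocrit erythrocytes at 0.1% final parasitemia.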
AMA1 RON2 block: inhibitors of Plasmodium falciparum AMA1-RON2 interaction; AlphaScreen AMA1-biotinylated RON2 peptide binding; Potency, µM (highest dose often 58.2 µM), usual class: inhibitors; hit rate 0.2% among 360,000; AID 720542; also: nearly all actives have a fitted effect of over 45% in size
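AMA1 (3D7) with his tag at 25 nM final met compounds first, then biotinylated RON2 peptide at 25 nM; detection used donor plus acceptor beads, 10 µg/mL apiece, read by AlphaScreen after 30 min at room temperature.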
Each line names hits and unclear results; the compound was inactive in the other large screens. Unless noted, calls follow the shape of the dose curve; as a rule, active = well fitted curve in the direction sought with a large enough effect; inconclusive = small, poorly fitted or top-dose-only effect, or another doubt; inactive = no such curve, though single readings can be large; an effect the other way counts as inactive or inconclusive.

CCN(CC)c1ccc(NC(=S)NC(=O)C2CCC2)cc1	HCV inh inconclusive, Pf growth 96h 12µM
CCn1c(CNC(=O)c2ccc(F)cc2)cc2ccccc21	Cycloheximide cs 30, Pf growth 96h inconclusive
C=CCn1c(=O)/c(=C2/Sc3ccccc3N2CC)s/c1=C1/C(=O)NN=C1C	Pf growth 48h 15µM (no result: HCV inh, AMA1 RON2 block)
CC(C)=NOc1nc(NC(=O)NS(=O)(=O)c2ccccc2Cl)nc(N(C)C)n1	none (no result: Shiga toxin inh, Cycloheximide cs, Pf growth 96h, Pf growth 48h)
Cc1ccc(N(C)S(=O)(=O)c2cccc(C(=O)NCC(c3cccs3)N3CCOCC3)c2)cc1 (centres undefined)	HCV inh inconclusive, Pf growth 96h inconclusive, Pf growth 48h 11.7µM (no result: Shiga toxin inh, Cycloheximide cs)
COc1cc(OC)cc(C(=O)NC(C(=O)Nc2ccc3nc(C)sc3c2)C(C)C)c1 (centres undefined)	HCV inh inconclusive, Pf growth 96h 6.6µM, Pf growth 48h 3.3µM (no result: Shiga toxin inh, Cycloheximide cs)
c1ccc(-c2nc(-c3ccncc3)n[nH]2)nc1	AMA1 RON2 block inconclusive
Cc1ccc(CN2CCN(C(=O)C3CCCO3)CC2)cc1 (centres undefined)	none (no result: Pf growth 96h)
Cc1ccc(CN2CCNC(=O)C2CC(=O)N2CCN(c3ncccn3)CC2)o1 (centres undefined)	Pf growth 96h inconclusive
COc1ccc(CCNc2nc(-c3ccccn3)cs2)cc1OC	HCV inh inconclusive, Pf growth 96h inconclusive, Pf growth 48h inconclusive
CC(C)N(Cc1cnn(C)c1)Cc1nc(COc2ccccc2)no1	none
CCc1ccc(C2C(C#N)=C(N)SC(N)=C2C#N)cc1	Pf growth 48h 5.9µM
Cc1cccc(NC(=O)c2cc(-c3ccc(C)c(C)c3O)n[nH]2)c1	HCV inh inconclusive, Shiga toxin inh 92, Cycloheximide cs 49
COc1ccc(C2C(Oc3ccccc3C)C(=O)N2Cc2ccc(F)cc2)cc1OC (centres undefined)	Pf growth 48h inconclusive
COc1cccc(OCCNc2cc(Cl)ccc2[N+](=O)[O-])c1	HCV inh inconclusive, Shiga toxin inh 73, Cycloheximide cs 42, Pf growth 96h inconclusive, Pf growth 48h inconclusive, AMA1 RON2 block inconclusive
O=C(COc1ccc(Br)cc1)N1CCCCCC1	Cycloheximide cs 14, AMA1 RON2 block inconclusive (no result: Pf growth 48h)
O=S(=O)([N-]c1nc2ccccc2nc1-n1cc[n+](Cc2ccccc2)c1)c1ccccc1	none
C[C@H](CO)N1C[C@H](C)[C@@H](CN(C)C(=O)NC2CCCCC2)Oc2ccc(NC(=O)C3CCCCC3)cc2C1=O	none (no result: Shiga toxin inh, Cycloheximide cs, Pf growth 96h, Pf growth 48h)
COc1ccc(OC)c(Nc2nc(NCc3ccco3)c3ccccc3n2)c1	HCV inh 11.2µM, Pf growth 48h inconclusive, AMA1 RON2 block inconclusive (no result: Shiga toxin inh)
COc1cccc(CNC(=O)Cn2ncn3cccc3c2=O)c1OC	Shiga toxin inh 26, Cycloheximide cs 11
CCOC(=O)N1CCN(C(=O)C[C@@H]2C[C@@]3(C(=O)OC)CC(C)(C)CC=C3N(Cc3cccc4ccccc34)C2=O)CC1	none (no result: HCV inh, Shiga toxin inh, Cycloheximide cs, Pf growth 96h, Pf growth 48h)
CN(C)S(=O)(=O)N1CCC(Oc2cccc(C(=O)NC3CCCCC3)c2)CC1	HCV inh 5.6µM
C/C(=N/NC(=O)c1cccc(N2CCCC2=O)c1)c1ccc(Br)cc1	Pf growth 48h inconclusive
CCOc1ccccc1NC(=O)Cn1nnc(C(=O)NCc2ccc3c(c2)OCO3)c1N	Pf growth 48h inconclusive
CSc1nc(NCc2ccco2)c2ccccc2n1	none (no result: Pf growth 48h)
COC(=O)C1(C)COP(=O)(Nc2ccc(OC)cc2)OC1 (centres undefined)	none (no result: HCV inh, Shiga toxin inh, Cycloheximide cs, Pf growth 96h, Pf growth 48h)
Cc1ccccc1	Pf growth 96h inconclusive (no result: HCV inh, Shiga toxin inh, Cycloheximide cs, AMA1 RON2 block)
O=C(C1=C[C@H](c2ccc3c(c2)OCO3)C[C@H](OCCCCO)O1)N1CCN(Cc2ccccc2)CC1	HCV inh inconclusive, Pf growth 96h 13µM, Pf growth 48h inconclusive
Cc1ccc(/C=N/NC(=O)c2ccoc2C)s1	Shiga toxin inh active, Cycloheximide cs 70.0
CCOC(=O)Cc1ccc(Nc2nc(NCCOC)nc3ccsc23)cc1	none (no result: HCV inh, Shiga toxin inh, Cycloheximide cs, Pf growth 96h, Pf growth 48h)
O=C1c2ccccc2C(Nc2ccc(S(=O)(=O)N3CCOCC3)cc2)N1Cc1ccco1 (centres undefined)	Pf growth 96h 8.3µM (no result: Pf growth 48h)
CCOc1ccc(NC(=S)NC(=O)C2CCCC2)cc1	Shiga toxin inh 69, Cycloheximide cs 16, Pf growth 96h inconclusive
COC(=O)c1c(NC(=O)c2nc3nc(C)cc(C(F)F)n3n2)sc2c1CCC2	HCV inh 10µM, Pf growth 96h 5.2µM, Pf growth 48h inconclusive
COc1ccc(NS(=O)(=O)c2cc3c(cc2C)N(C(C)=O)CCO3)cc1OC	none
O=C(O)c1cc2nccc(-c3ccc(F)cc3)n2n1	none
CCc1nc2ccc(C(=O)NCCC(C)C)cn2c1N(CC)CCN(C)C	none (no result: HCV inh, Shiga toxin inh, Cycloheximide cs, Pf growth 96h, Pf growth 48h)
O=C(Oc1cccc(/C=N/Nc2nc(Nc3ccccc3)nc(N3CCOCC3)n2)c1)c1ccco1	HCV inh inconclusive, Shiga toxin inh 23, Cycloheximide cs 13, Pf growth 48h inconclusive
Cc1csc(NC(=O)Cc2ccc(F)cc2)n1	Shiga toxin inh 77, Cycloheximide cs 34
COc1cc(CN2CCc3ccccc3C2)cc([N+](=O)[O-])c1O	AMA1 RON2 block inconclusive
CS(=O)(=O)N(CC(=O)N1CCN(Cc2ccccc2)CC1)c1cccc([N+](=O)[O-])c1	Pf growth 96h 2.9µM, Pf growth 48h inconclusive
O=C1c2cccnc2C(=O)N1c1cccc(-c2nc3ccccc3o2)c1	Shiga toxin inh 67.5, Cycloheximide cs 34.0
CSc1ccccc1OCc1cc(C(=O)N(C)Cc2nonc2C)no1	Shiga toxin inh 188.9, Cycloheximide cs 59.0
Cc1cccc(/C=C2\Oc3cc(OS(C)(=O)=O)ccc3C2=O)c1	HCV inh inconclusive, Cycloheximide cs 26
CC(C)Cn1nc(C(=O)NCc2ccccc2CN2CCCC2)c2ccccc2c1=O	HCV inh inconclusive, Pf growth 96h inconclusive, Pf growth 48h inconclusive (no result: Shiga toxin inh, Cycloheximide cs)
O=C(CN1CCN(c2ccccc2F)CC1)N1N=CCC1c1ccccc1 (centres undefined)	HCV inh inconclusive
O=C(CN(Cc1ccc(Cl)cc1)C(=O)CNS(=O)(=O)c1ccccc1)NCC1CCCO1 (centres undefined)	none
CC(C)C(=O)Nc1ccc2nn(-c3ccccc3)nc2c1	HCV inh inconclusive, Shiga toxin inh 103.2, Cycloheximide cs 38.7
CC(=O)c1ccc(C(=O)Nc2sc3c(c2C(N)=O)CCN(Cc2ccccc2)C3)cc1	Pf growth 96h inconclusive, Pf growth 48h inconclusive (no result: HCV inh, AMA1 RON2 block)
O=C(Cn1c(=O)c2cccn2c2cccnc21)N1CCN(c2ccc(Cl)cc2)CC1	HCV inh 13µM
Cc1ccc(S(=O)(=O)Nc2cccc3ccc[n+](C)c23)cc1	none (no result: HCV inh, Pf growth 96h, Pf growth 48h, AMA1 RON2 block)
Fc1ccc(NC(=S)N/N=C/c2ccc(F)c(F)c2)cc1	Cycloheximide cs 29, Pf growth 96h inconclusive
Cc1ccc(S(=O)(=O)N(C)c2ccc(C(=O)NCC(c3cccs3)N3CCOCC3)cc2)cc1 (centres undefined)	Pf growth 96h 10.4µM, Pf growth 48h inconclusive (no result: HCV inh)
COc1ccc(C(=O)NC(=S)NCC2CCCO2)cc1 (centres undefined)	Shiga toxin inh 54, Cycloheximide cs 42
